# Most compounds without a hit are left out; they make up all but 6% or so of the library.
# Tau fluor counter – counter-screen for tau fibril formation inhibitors; tau K18 P301L Alexa594 fluorescence, heparin fibrillization; Potency, µM (highest dose often 57.7 µM), without a hit: at the top dose activity change, negative = decrease; hit rate 0.93% among 280,000; further: nearly all actives have a fitted effect of over 55% in size
#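 Human K18 P301L tau (15 uM unlabeled plus 0.24 uM Alexa 594-labeled, final) in 100 mM sodium acetate pH 7 was mixed with compound and 20 uM heparin and incubated 6 hr at 37 C.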
# VDR inh – inhibitors of human vitamin D receptor; VDR-SRC2-3 peptide fluorescence polarization, 2 h; Potency, µM, for inactives: max response, negative = inhibition, most hits filed as inhibitors; hit rate 0.93% among 400,000
# Target sequence (P11473 whole entry, looked up): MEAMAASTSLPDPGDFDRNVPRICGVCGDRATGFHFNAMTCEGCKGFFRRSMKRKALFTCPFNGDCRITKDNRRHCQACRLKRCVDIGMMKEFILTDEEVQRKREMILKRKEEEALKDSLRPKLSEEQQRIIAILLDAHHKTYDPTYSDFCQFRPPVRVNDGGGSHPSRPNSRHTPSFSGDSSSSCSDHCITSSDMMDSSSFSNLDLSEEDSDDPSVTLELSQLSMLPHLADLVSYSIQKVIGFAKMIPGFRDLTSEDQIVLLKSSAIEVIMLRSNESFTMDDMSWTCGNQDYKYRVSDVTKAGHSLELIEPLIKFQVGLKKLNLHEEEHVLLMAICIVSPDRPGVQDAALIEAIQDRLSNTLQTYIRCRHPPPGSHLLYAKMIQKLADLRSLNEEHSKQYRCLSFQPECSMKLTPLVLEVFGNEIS
#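 VDR–SRC2-3 interaction, FP format. Cmpds 23 nl via pintool, brief spin, 2 h ambient incubation.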
# Tau fibril FP – blocks human tau fibril formation measured by polarization; P10636; K18 P301L tau heparin fibrillization, Alexa594 FP, 6 h; Potency, µM (titrated, usually from 57.7 µM), for the others: at the highest dose activity, negative = inhibition, most hits filed as inhibitors; hit rate 0.39% among 280,000; further: nearly all actives have a fitted effect of over 55% in size
# Target sequence (P10636 561-689 P618L limits assumed): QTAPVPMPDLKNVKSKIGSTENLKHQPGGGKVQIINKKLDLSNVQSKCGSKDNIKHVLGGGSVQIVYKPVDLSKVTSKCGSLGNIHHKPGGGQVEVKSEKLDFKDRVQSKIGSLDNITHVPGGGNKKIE
#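 Heparin (20 uM) drove fibril formation of recombinant tau K18 P301L, 15 uM unlabeled with 0.24 uM Alexa 594 label, for 6 hr at 37 C in 100 mM sodium acetate pH 7. Fluorescence polarization (555/632 nm) read 1 hr after 30 uM ThT.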
# PLK1 PBD block – PLK1 (human) polo-box domain binding inhibition; Potency, µM, for the others: max response, negative = inhibition, actives largely listed as inhibitors; hit rate 2.8% among 360,000; Plk1 PBD binding of FITC phosphopeptide, fluorescence polarization; further: series mostly up to about 57 µM; nearly all actives have a fitted effect of over 65% in size
# Tau ThT inhib – tau fibrillization inhibition (ThT binding) | P10636 | recombinant tau K18 P301L (four-repeat tau fragment), heparin-induced fibrillization, ThT fluorescence | Potency, µM (highest dose often 57.4 µM), without a hit: top-dose activity, negative = inhibition, actives largely listed as inhibitors | hit rate 2.1% among 270,000 | AID 1460; further: nearly all actives have a fitted effect of over 55% in size
#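 Aggregation was driven by heparin (20 uM final) acting on recombinant tau […] bearing P301L in 100 mM sodium acetate pH 7; fibrils were detected with Thioflavin T.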
# Sfp PPTase inh – Sfp phosphopantetheinyl transferase inhibition; Biochemical Sfp PPTase activity, qHTS; Potency, µM, without a hit: largest response in the series, negative = inhibition, usual class: inhibitors; hit rate 3.5% among 310,000; AID 1490;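 further: the enzyme is Sfp with the accession as filed and its product quenches rhodamine fluorescence; 0% = enzyme reaction without inhibitor and -100% = no enzyme wells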
#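 Fluorescence-quenching assay: 15 nM Sfp-PPTase preincubated 15 min at room temperature with compound, then 5 uM rhodamine-CoA and 12.5 uM BHQ-2-labelled YbbR peptide added. Fluorescence (ex 525/em 598 nm) read at start and after 30 min; difference gives rate.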
# Active calls of the source: *; ? = inconclusive; . = not tested or not shown; [ ] = dose if it differs, or a comment. The call rests on the fitted dose curve; in most records, active means well fitted curve in the direction sought with a large enough effect; inconclusive means small, poorly fitted or top-dose-only effect, or another doubt; inactive means no such curve, though single readings can be large; an effect the other way counts as inactive or inconclusive. Unless noted, on the % scale 0 is the no-effect control and ±100 the full control effect; potency means the concentration at half of the fitted maximal effect.
SMILES,Tau fluor counter,VDR inh,Tau fibril FP,PLK1 PBD block,Tau ThT inhib,Sfp PPTase inh
COc1ccc(Nc2cc(C)c3cc(NC(=O)COc4cccc(C)c4)ccc3n2)cc1,11.2µM*[quencher],20.1%,?,.,7.08µM*,.
COc1cc2c(cc1OC)C(c1cc3cc(OC)c(OC)cc3[nH]c1=O)N(C(=O)C1CC1)CC2 (stereo not drawn),-8.3%,-14.9%,-10.3%,-5.6%,-15.5%,50.1µM*
Cc1ccc(N=Cc2ccc[nH]2)c(O)c1,?,-16.1%,?,-5.8%,15.8µM*,-18.8%
CCC(/C=C1\Sc2ccc(OC)cc2N1CC)=C\c1sc2ccc(OC)cc2[n+]1CCCS(=O)(=O)[O-],0.794µM*[fluorescent],?,?,?,3.55µM*,50.1µM*
CCN1CCN(CCOc2cccc(Cl)c2Cl)CC1,-13.6%,1.5%,-2.3%,-1.6%,-6.5%,50.1µM*
O=c1c(-c2cc(F)cc(F)c2)nc2cnc(N3CCOCC3)nc2n1Cc1cccs1,.,-1.9%,.,.,.,19.2%
COC(=O)CN1C(=O)C2(C(C#N)=C(N)Oc3c2c(C)nn3-c2ccccc2)c2ccccc21 (stereo not drawn),-24.9%,5.6%,?,?,28.2µM*,4.0%
CCOC(=O)CC(=O)CSC1=C(C#N)C(c2ccccc2OC)CC(=O)N1 (stereo not drawn),-11.4%,-2.9%,3.1%,-4.3%,-12.0%,?
CCOC(=O)N1CCN(C(=O)C[C@@H]2C[C@@]3(C(=O)OC)CC(C)(C)CC=C3N(Cc3cccc4ccccc34)C2=O)CC1,.,.,.,2.8%,.,.
O=C(COC(=O)c1ccc(Br)o1)Nc1nc2ccccc2s1,?,13.5%,-4.9%,-7.6%,?,13.6%
O=C(CC(c1ccc(F)cc1)c1ccco1)N1CCOCC1 (stereo not drawn),4.2%,?,-0.7%,-4.4%,-7.6%,-20.6%
CC1(C)Cc2c(C#N)c(NC3CCCCC3)nc(-c3ccco3)c2CO1,-4.2%,.,-7.7%,.,?,3.55µM*
CCc1nn(CC(=O)NC(C)CCc2ccccc2)c(=O)c2cc3occc3n12 (stereo not drawn),.,?,.,23.8µM*,.,17.0%
Cc1ccc(C(=O)N/N=C\c2ccc(-c3ccc([N+](=O)[O-])cc3)o2)cn1,-28.7%,-1.3%,6.5%,-4.2%,3.16µM*,-16.2%
COc1cccc(C(=O)COc2cccc(NC(=O)c3cccc([N+](=O)[O-])c3)c2)c1,14.1µM*[quencher],6.8%,7.5%,0.3%,?,14.2%
CCN=c1scc(-c2ccco2)n1/N=C/c1ccc(OC)c(O)c1,15.8µM*[quencher],-19.7%,?,-21.2%,10µM*,50.1µM*
Cc1ccc(O)c(NC(=O)COCc2cc(-c3ccco3)on2)c1,-23.3%,4.2%,9.6%,.,-15.7%,.
COCCCNC(=O)CCCN1C(=O)CCn2nc(-c3cn(C)c4ccccc34)cc21,-3.9%,-2.3%,-4.0%,.,-6.2%,.
CC(=O)Nc1ccc(-c2cc(-c3ccccc3)nc(-c3ccccc3)n2)cc1,?,-1.7%,3.55µM*,2.8%,10.0%,1.5%
CC1=C(C(=O)OCc2cc(C)on2)N2C(=O)[C@@H](NC(=O)OCc3cc(C)on3)[C@H]2SC1,.,-19.5%,.,?,.,.
CC(C)(C)N1C(=O)[C@@H]2[C@H]3C(=CC[C@H]2C1=O)C(=O)[C@H]1O[C@H]1[C@H]3O,-12.0%[11.6 µM],.,?,.,?,-15.6%
O=C1c2ccccc2C(=O)N1CCCc1c[nH]c2ccc(Cl)cc12,11.2µM*[quencher],?,-14.4%,2.2%,-18.1%,13.1%
CC(NC(=O)/C(C#N)=C/c1ccc(Cl)c([N+](=O)[O-])c1)c1ccccc1 (stereo not drawn),3.5%,?,9.4%,11.9µM*,5.5%,25.1µM*
C=CCN1CC(=O)N2C(c3ccccc3)c3[nH]c4ccccc4c3C[C@H]2C1=O (stereo partly drawn),.,4.3%,.,-2.6%,.,-7.6%
Cc1ccc(C(=O)C(C(=O)/C=C/c2ccccc2)=C2SCCCS2)cc1,-8.0%,-15.2%,14.3%,3.36µM*,?,-11.4%
SMILES,Tau fluor counter,VDR inh,Tau fibril FP,PLK1 PBD block,Tau ThT inhib,Sfp PPTase inh
COc1ccc(CNS(=O)(=O)c2ccc(N3CCCC3)cc2Br)cc1,.,?,.,23.8µM*,.,.
CCOC(=O)CC1C(=O)NCCN1C(=S)NC(=O)c1ccccc1OC (stereo not drawn),.,-0.6%,.,-7.9%,.,-20.0%
CCN(CC)c1ccc(-c2sc(Nc3ccccc3)n[n+]2-c2ccc(F)cc2)cc1,.,-16.1%,.,31.7%,.,56.2µM*
C[C@@H]1CCCCO[C@@H](CN(C)S(C)(=O)=O)[C@@H](C)CN([C@H](C)CO)C(=O)c2cc(N(C)C)ccc2O1,.,.,.,-13.4%,.,.
CC1(C(=O)Nc2ccc3c(c2)OCCO3)CN(S(C)(=O)=O)CC(=O)N1CCc1c[nH]c2ccccc12 (stereo not drawn),.,.,.,-13.5%,.,.
CCOc1ccc(Nc2ccc(N3C(=O)CCC3=O)cc2[N+](=O)[O-])cc1,?,11.9%,-4.8%,4.9%,5.01µM*,9.4%
CCc1ccc(NC(=O)Cn2cc(S(=O)(=O)N3CCCC3)c(S(=O)(=O)N3CCCC3)c2)cc1,-11.9%,6.3%,-10.1%,.,2.8%,.
COc1ccc(S(=O)(=O)N(C(=O)c2ccncc2)c2ccc3oc(C)c(C(C)=O)c3c2)cc1,-20.0%,13.3%,10.2%,.,?,.
OC[C@@H]1CN(Cc2cccc(C(F)(F)F)c2)C[C@H](n2cnc3c(NC4CC4)ncnc32)O1,.,.,.,3.8%,.,.
CC(C)(C)c1nnc(NC(=O)C2CCN(C(=O)c3ccccc3)CC2)s1,.,1.8%,.,.,.,.
CC(C)(C)N=C1SCC(C)(/C=N/O)S1 (stereo not drawn),-24.9%,10.2%,?,-12.4%,25.1µM*,-7.7%
COC(=O)Cc1c(C)c2ccc3c(c2oc1=O)CN(Cc1ccc(Cl)cc1)CO3,-10.0%,5.6%,1.4%,.,-9.7%,.
COc1ccc(/C=N/Nc2nc(=O)[nH]nc2C)cc1OC,-3.7%,13.5%,0.4%,-4.8%,-16.7%,19.4%
CSc1ccccc1-c1nnc(-c2ccccc2)o1,-25.6%,1.9%,-9.4%,-15.3%,?,?
c1ccc(CN(CC2=NCCN2)c2ccccc2)cc1,-17.9%,10.3%,-8.8%,-12.7%,-11.1%,4.1%
Cc1n[nH]c(C)c1CCC(=O)N/N=C/c1c(C)[nH]c2ccccc12,-9.8%,9.4%,0.4%,1.9%,.,15.7%
CCCCCn1c(CCCNC(=O)c2ccccc2)nc2ccccc21,-10.1%,-15.6%,0.5%,.,-6.8%,.
Cc1cccn2cc(-c3ccc(Cl)cc3)nc12,-8.7%,4.8%,-1.9%,-5.3%,4.1%,-4.5%
Cc1ccc2nsnc2c1NC(=O)c1ccc(-c2cc(Cl)ccc2Cl)o1,-18.6%,-6.5%,-8.8%,-7.6%,?,28.2µM*
CCOC(=O)c1nnc2c(-c3ccc(Cl)cc3)c(C)nn2c1C,-25.5%,3.1%,2.7%,.,7.94µM*,.
COc1cccc2sc(N(Cc3cccnc3)C(=O)c3ccc4c(c3)OCCO4)nc12,-15.2%,15.3%,0.1%,.,-2.2%,.

# Bioassay records: PubChem BioAssay, National Center for Advancing Translational Sciences (NCATS)
